Measurements as given in PubChem BioAssay AID1159580 (chemical genetic matrix, 2015).
Hit rate of the full screen: of about 5,500 compounds, about 2,000 (36%) were called active. Inconclusive results (about 18%) are left out. No stated cut-off is given here; in the data, active means normalized growth mostly below about 0.91 (no sharp cut-off); inconclusive means no clear call, values can overlap the other calls; inactive means mostly above about 0.92. Some of the results follow.

Experiment: chemical genetic growth profiling, strain panel (AID 1159580);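 further: tested at 20 µM; growth read once vehicle control cultures reached saturation at 30 °C; 1 = growth at the plate median or of vehicle wells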
Conditions: S. cerevisiae deletion strains, growth OD

Measured: normalized growth

CC(=O)NNC(=O)N1Cc2ccccc2Oc2ccc(Cl)cc21
inactive: locus YAL013W, strain DEP1, stronger effect = lower value 1.04 | locus YAL040C, strain CLN3, stronger effect = lower value 1 | locus YCL061C, strain MRC1 (second series), stronger effect = lower value 1.02 | locus YDR150W, strain NUM1, stronger effect = lower value 1.02 | locus YDR363W, strain ESC2, stronger effect = lower value 1.03 | locus YER002W, strain NOP16, stronger effect = lower value 1 | locus YMR307W, strain GAS1, stronger effect = lower value 0.997 | locus YNL153C, strain GIM3, stronger effect = lower value 1.02 | locus YNL175C, strain NOP13, stronger effect = lower value 0.989 | locus YNL197C, strain WHI3, stronger effect = lower value 1.01 | locus YNL224C, strain SQS1, stronger effect = lower value 0.984 | locus YNL322C, strain KRE1, stronger effect = lower value 1.03 | locus YOR083W, strain WHI5 (second series), stronger effect = lower value 1.01 | locus YPL055C, strain LGE1, stronger effect = lower value 1.04 | locus YPL241C, strain CIN2, stronger effect = lower value 1
